Growth data for 40 compounds are collected here from PubChem BioAssay (NCI).

The panel holds about 83,000 compounds, 20% with a hit somewhere; the sample as a whole holds those more often.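 In brief: 96-well plates, 48 h treatment, single concentration, percent growth endpoint.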 Unmarked numbers belong to inactive results. Activity calls are given as the source filed them. Rule for the calls: active = growth percent below 10; inactive = the rest.

The test system of the assay is HL-60(TB) leukemia. In words: NCI-60 one-dose screen, 48 h (100 = growth as untreated, 0 = no growth, -100 = all killed). The settings on record: 10 µM unless noted.
On to `CCCCNc1nc(NN2C(=O)c3cccc4cccc(c34)C2=O)nc(-n2cnc3ccccc32)n1`, for which the growth is 94.2%.
In the case of `CCCc1cc(=O)oc2c3c(c4c(c12)OC(C)(C)CC4)OC(C)[C@H](C)[C@@H]3O` (stereo not given in full) it was 109%; in that of `Oc1ccc(Cc2ccc(O)c3ncccc23)c2cccnc12`, 5.77% (active); in that of `Cc1c(C(=N)C(C#N)C#N)c(=N)oc2c1ccc1ccccc12`, 65.2%.
In the case of `O=S(=O)(O)c1cccc2cccnc12`, the growth is 94%.
As for `CC(C)NS(=O)(=O)c1cccc(-c2ccc3c4c(n(CCCN(C)C)c(=O)c3c2)-c2ccccc2C4=O)c1`, the figure is 65.3%; as for `COC(=O)c1cc(Nc2ccc(O)c3c2C(=O)c2c([N+](=O)[O-])ccc(O)c2C3=O)cc(C(=O)OC)c1`, 62.3%.
`CC1(C)CC[C@]2(CO)CC[C@]3(C)[C@H](CC[C@@H]4[C@@]5(C)CC[C@H](O)C(C)(C)[C@@H]5CC[C@]43C)[C@H]2[C@H]1O`: the growth is 117%.
Turning to `O=C(O)CC1CCCCC1c1ccccc1` (stereo not given), the growth was 99.9%.
`Cc1ccccc1N1C(c2ccccc2)=NNC12C=CC(=O)C=C2Cl` (stereo not given): the growth was 82.4%.
As for `CCn1cnc(C[C@H](NC(=O)[C@@H](NC(=O)Nc2cc(C(F)(F)F)cc(C(F)(F)F)c2)C(C)C)C(=O)OC)c1`, the figure is -75.7% [100 µM] (active).
`CSc1nc2c(c(=O)n1C)N=C1c3ccccc3C(=O)C1C(c1ccccc1)N2` (stereo not given): the growth is 84.5%.
In the case of `O=C(Nc1ccc(-n2cc(-c3ccncc3)c(-c3ccc(O)c(Cl)c3)n2)cc1)c1cc(Cl)cc(Cl)c1` it was 28.1%; in that of `COc1ccccc1S(=O)(=O)Nc1ccc2c3c(cc(CCC(=O)NCCCCNc4cccc5c4C(=O)N(C4CCC(=O)NC4=O)C5=O)cc13)C(=O)N2C` (stereo not given), -1.81% (active); in that of `COc1ccc(/C=C/c2nc(Nc3ccc(S(=O)(=O)Nc4cc(C)on4)cc3)c3ccccc3n2)cc1`, 80.9%.
Regarding `NC(N)=NC(N)=Nc1cc2ccccc2c2ccccc12`, the growth is 28.8%.
As to `O=C(CCc1nnc2sc(Cc3ccccc3Cl)nn12)c1nc2ncccc2[nH]1`, the growth is 116%.
Turning to `COc1ccc2c(c1)C(=O)/C(=C/c1ccc([N+](=O)[O-])s1)O2`, the growth was -10.7% (active).
In the case of `O=[N+]([O-])c1ccc(OCCCOc2ccccc2)cc1`, the growth was 95.5%.
With `CC(C)CNCC(=O)Nc1ccc(Cc2ccc(NC(=O)CNCC(C)C)cc2)cc1`, the growth is 38%.
In the case of `CCC(=O)c1ccc(O)c(OC)c1` it was 102%; in that of `COc1ccc2c(c1)C(C)Cc1c(ncnc1-n1cnc3ccccc31)N2C` (stereo not given), -5.85% (active); in that of `Cc1cc2c(c(C)n1)CN(C(=O)Nc1nc(-c3cncs3)ccc1N)C2`, 139%.
Turning to `C[N+]1=C(/C=C/c2ccc(I)cc2)C(C)(C)c2ccccc21`, the growth was 39.4%.
As to `c1ccc(CSc2ncccc2-c2nnc(SCCN3CCOCC3)o2)cc1`, the growth is 101%.
As for `O=C1OC(c2ccc(-c3ccccc3)cc2)=C/C1=C/c1c(Cl)cccc1Cl`, the growth is 77.8%.
For `CN1CCN(Cc2ccc(NC(=O)c3cccc(C#Cc4cnc(N)c5ncccc45)c3F)cc2C(F)(F)F)CC1`, the growth was 12%.
Turning to `CS(=O)(=O)c1cccnn1`, the growth is 108%.
As for `O=C1Nc2ccccc2SC1C1SC(=S)N(Cc2ccccc2)C1=O` (stereo not given), the figure is 0.669% (active).
Regarding `C#CCOc1ccc2nc(CCl)c(Cl)c(Nc3cccc(C(F)(F)F)c3)c2c1`, the growth was 56.1%.
Take `Clc1ccc(Sc2nc(NC3CC3)nc(Sc3ccc(Cl)cc3)n2)cc1`: the growth is 60.9%.
`CCOC(=O)c1ccc(N2C(=O)C(Cl)(c3ccccc3)C2c2ccco2)cc1` (stereo not given): the growth was 66%.
For the compound `COc1cc(-c2nc(SCCC(C)C)nc(Nc3ccc(S(N)(=O)=O)cc3)c2C#N)cc(OC)c1OC`, the growth was -18.9% (active).
Take `COc1cccc(/C=N/NC(=O)c2cnn3c2NC(c2ccccc2)C3)c1Oc1ccccc1` (stereo not given): the growth was 74.6%.
With `FC(F)(F)c1cccc(Oc2ccc(Nc3ncnc4ccc(OCCCN5CCOCC5)cc34)cc2Cl)c1`, the growth was 32.8%.
Turning to `Cc1cc(N(CCNc2ccnc3cc(Cl)ccc23)Cc2ccc3c(c2)OCO3)nc(N2CCCC2)n1`, the growth is -61.9% (active).
Regarding `CC1=C(C(=O)c2ccccc2)C(c2ccc3c(c2)OCO3)NC(=S)N1` (stereo not given), the growth is 2.6% (active).
Take `COc1ccc(Nc2ncnc3ccc(-c4cncc(NS(C)(=O)=O)c4)cc23)cc1Cl`: the growth was 3.01% (active).
On to `O=c1oc2c(cc1-c1ccccc1)c[n+]([O-])c1ccccc21`, for which the growth is 97.7%.
Turning to `CCc1cc(Cc2cc(CC)cc(C(C)(C)C)c2O)c(O)c(C(C)(C)C)c1`, the growth is 58.1%.
